Test results taken from PubChem BioAssay (Tox21).
Records with an inconclusive call do not appear. The source made the active and inactive calls. Unless noted, calls follow the shape of the dose curve; as a rule, active = well fitted curve in the direction sought with a large enough effect in the repeat runs; inconclusive = weak or mixed curves; inactive = no such curve, though single readings can be large; an effect the other way counts as inactive or inconclusive.

Columns and labels:
[1] = molecular target: Aryl hydrocarbon receptor (Homo sapiens) (UniProt P35869); assay: qHTS assay to identify small molecule that activate the aryl hydrocarbon receptor (AhR) signaling pathway (AID 743085); also: nearly all actives have a fitted effect of over 15% in size; also: potency is read from the fitted curve at half-maximal effect;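 as to activation: HG2L7.5c1 human HepG2 liver cells with stably integrated DRE-driven firefly reporter; series mostly up to about 70 µM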
Method in brief: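 Compounds were tested in HepG2 hepatocellular carcinoma cells harbouring a stably integrated luciferase gene under control of 20 DREs. Increased reporter signal after 24 h treatment at 37C was taken as AhR activation.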

[2] = qHTS assay to identify small molecule that activate the aryl hydrocarbon receptor (AhR) signaling pathway - cell viability counter screen (AID 743086);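 also: HepG2 liver cells carrying the AhR DRE luciferase reporter; series mostly up to about 70 µM; nearly all actives have a fitted effect of over 45% in size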
Method in brief: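 HepG2-AhR-luc (HG2L7.5c1) cells, 4000/well, were preincubated 5 h at 37C, exposed to compound in qHTS format for 24 hr at 37C, then given CellTiter-Fluor for 30 min; viability was read as fluorescence in the reporter wells.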

[3] = molecular target: Peroxisome proliferator-activated receptor gamma (Homo sapiens) (UniProt P37231); assay: qHTS assay to identify small molecule agonists of the peroxisome proliferator-activated receptor gamma (PPARg) signaling pathway (AID 743094; active = well fitted activation curve with a large enough effect in the signal ratio in the repeat runs, not every such curve was filed as active; the % refers to the signal ratio)
Method in brief: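 Cells from the PPARg UAS-bla HEK293H line are plated and incubated 5 h at 37C. Compounds in DMSO are pinned in and left 17 h at 37C. LiveBLAzer B/G substrate is then added for 1 h at room temperature before fluorescence is measured.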

[4] = molecular target: Peroxisome proliferator-activated receptor gamma (Homo sapiens) (UniProt P37231); assay: qHTS assay to identify small molecule antagonists of the peroxisome proliferator-activated receptor gamma (PPARg) signaling pathway (AID 743191; calls by dose curve; also: series mostly up to about 63 µM; nearly all actives have a fitted effect of over 30% in size)
Method in brief: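 GeneBLAzer PPARg UAS-bla HEK293H cells carrying a UAS-driven beta-lactamase reporter were plated at 3000 cells/well, preincubated 5 h at 37C, then given compound for 17 h at 37C; LiveBLAzer B/G FRET substrate was read after 1 h at room temperature.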

[5] = qHTS assay to identify small molecule antagonists of the peroxisome proliferator-activated receptor gamma (PPARg) signaling pathway - cell viability counter screen (AID 743194); also: nearly all actives have a fitted effect of over 55% in size
Method in brief: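 PPARg-UAS-bla HEK293H cells were plated, rested 5 h at 37 C, then treated with compounds plus rosiglitazone (50 nM final) for 17 h at 37 C; viability was then read by CellTiter-Glo luminescence after 30 min at room temperature.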

[6] = qHTS assay for small molecule agonists of the antioxidant response element (ARE) signaling pathway (AID 743202; active = well fitted activation curve with a large enough effect in the signal ratio in the repeat runs, not every such curve was filed as active; the % refers to the signal ratio; also: potency is read from the fitted curve at half-maximal effect)
Method in brief: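 Steps: seed ARE-bla HepG2 cells (2,000/well); incubate 5 h at 37 C; add compounds by pin tool; incubate 16 h at 37 C; add FRET substrate; read fluorescence after 2 h at RT.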

[7] = qHTS assay for small molecule agonists of the antioxidant response element (ARE) signaling pathway - cell viability counter screen (AID 743203; calls by dose curve; also: nearly all actives have a fitted effect of over 55% in size)
Method in brief: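 Cytotoxicity was tested in parallel with the ARE reporter screen. ARE-bla HepG2 cells were exposed to compounds for 16 hrs, and viability was taken from CellTiter-Glo luminescence.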

[8] = qHTS assay for small molecule activators of the heat shock response signaling pathway - cell viability counter screen (AID 743209); also: nearly all actives have a fitted effect of over 50% in size
Method in brief: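 Cytotoxicity counter screen run in parallel with the HSE beta-lactamase reporter, using the same wells. HeLa HSE-bla cells received compound for 5 h at 37 C; ATP-based CellTiter-Glo luminescence was measured after 30 min at room temperature.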

[9] = qHTS assay to identify small molecule agonists of the peroxisome proliferator-activated receptor delta (PPARd) signaling pathway - cell viability counter screen (AID 743211); also: nearly all actives have a fitted effect of over 55% in size
Method in brief: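 Counter screen for cytotoxicity run in parallel with the PPARd reporter screen. Beta-lactamase reporter HEK293H cells exposed to compounds 17 h; ATP-based CellTiter-Glo luminescence quantified viability.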

[10] = qHTS assay for small molecule activators of the heat shock response signaling pathway (AID 743210; active = well fitted activation curve with a large enough effect in the signal ratio in the repeat runs, with a control signal flat, not every such curve was filed as active; the % refers to the signal ratio;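 also: HeLa cells with beta-lactamase reporter driven by heat shock elements; series mostly up to about 63 µM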)
Method in brief: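 Activation of heat shock element-controlled beta-lactamase expression is measured in HeLa cells by LiveBLAzer FRET fluorescence, with compound exposure lasting 5 h at 37 C and substrate loading 2.5 h at room temperature.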

Measured: Potency

Peroxisome proliferator-activated receptor gamma (Homo sapiens), sequence (P37231 whole entry, looked up): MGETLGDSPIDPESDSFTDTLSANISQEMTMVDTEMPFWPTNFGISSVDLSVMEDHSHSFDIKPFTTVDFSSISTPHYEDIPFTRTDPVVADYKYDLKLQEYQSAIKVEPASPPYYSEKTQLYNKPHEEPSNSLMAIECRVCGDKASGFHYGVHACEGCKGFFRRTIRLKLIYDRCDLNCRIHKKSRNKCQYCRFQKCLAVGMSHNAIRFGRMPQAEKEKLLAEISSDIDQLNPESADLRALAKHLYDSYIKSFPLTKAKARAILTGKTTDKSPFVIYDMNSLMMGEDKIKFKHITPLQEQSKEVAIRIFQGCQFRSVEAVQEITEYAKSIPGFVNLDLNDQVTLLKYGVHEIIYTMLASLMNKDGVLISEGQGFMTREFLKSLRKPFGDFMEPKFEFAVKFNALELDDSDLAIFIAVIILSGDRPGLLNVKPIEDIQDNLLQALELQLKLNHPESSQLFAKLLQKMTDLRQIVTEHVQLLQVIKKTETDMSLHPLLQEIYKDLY
Aryl hydrocarbon receptor (Homo sapiens), sequence (P35869 whole entry, looked up): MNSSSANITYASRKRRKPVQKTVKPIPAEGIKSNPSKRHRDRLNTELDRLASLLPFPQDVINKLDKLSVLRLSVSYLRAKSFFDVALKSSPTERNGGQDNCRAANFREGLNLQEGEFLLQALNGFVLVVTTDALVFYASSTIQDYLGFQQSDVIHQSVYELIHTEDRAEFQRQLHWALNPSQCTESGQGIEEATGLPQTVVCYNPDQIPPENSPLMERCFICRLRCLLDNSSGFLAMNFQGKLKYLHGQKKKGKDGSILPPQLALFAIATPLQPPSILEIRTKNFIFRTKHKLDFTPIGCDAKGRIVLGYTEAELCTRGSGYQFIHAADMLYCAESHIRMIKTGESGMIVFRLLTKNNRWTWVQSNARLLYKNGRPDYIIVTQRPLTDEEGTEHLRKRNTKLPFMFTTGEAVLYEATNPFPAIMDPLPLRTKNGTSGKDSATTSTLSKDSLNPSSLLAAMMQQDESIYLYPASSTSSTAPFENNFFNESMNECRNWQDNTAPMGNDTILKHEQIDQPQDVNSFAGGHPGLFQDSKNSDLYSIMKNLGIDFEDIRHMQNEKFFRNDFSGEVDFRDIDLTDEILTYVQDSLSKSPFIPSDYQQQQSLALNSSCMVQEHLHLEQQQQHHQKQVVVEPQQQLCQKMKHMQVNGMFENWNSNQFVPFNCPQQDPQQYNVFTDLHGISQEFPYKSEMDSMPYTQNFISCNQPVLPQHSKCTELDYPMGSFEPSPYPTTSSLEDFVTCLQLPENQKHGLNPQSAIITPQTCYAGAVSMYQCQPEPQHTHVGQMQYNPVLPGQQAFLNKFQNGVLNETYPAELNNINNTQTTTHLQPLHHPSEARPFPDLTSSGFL

F[Si-2](F)(F)(F)(F)F
not listed: [10]
inactive: all other assays above

C=CC(C)(O)CC/C=C(\C)CC (centres undefined)
not listed: [10]
inactive: all other assays above

C=C[C@@H](C)CCC=C(C)C
not listed: [8] | [10]
inactive: all other assays above

C[N+](C)(C)CC(O)CCl (centres undefined)
not listed: [7] | [10]
inactive: all other assays above

CCc1nccnc1C
not listed: [8]
inactive: all other assays above

C=CCOC(=O)c1ccc(C(=O)OCC=C)c(C(=O)OCC=C)c1
not listed: [8] | [10]
inactive: all other assays above

FC(F)(F)/C(=N\OCC1OCCO1)c1ccc(Cl)cc1
not listed: [7]
inactive: all other assays above

CCCCC[Si](OCC)(OCC)OCC
not listed: [8] | [10]
inactive: all other assays above

O=S1(=O)CCCC1
not listed: [8]
inactive: all other assays above

O=C(O)CCNC(=O)c1ccccc1
not listed: [7]
inactive: all other assays above

O=CN1CCOCC1
not listed: [7]
inactive: all other assays above

Cc1c(C(C)C)c(=O)n(-c2ccccc2)n1C
not listed: [7]
inactive: all other assays above

NC(Cc1c[nH]c2ccccc12)C(=O)O (centres undefined)
active: [1] 21.2 µM
not listed: [8]
inactive: all other assays above

Nc1cc(C(=O)O)ccc1Cl
not listed: [7]
inactive: all other assays above

C=C(C)C(=O)OCCCCCCOC(=O)C(=C)C
not listed: [8]
inactive: all other assays above

CCCCCCCCCCCCCC(=O)OC
not listed: [7] | [10]
inactive: all other assays above

CCCCCC1Nc2cc(C(F)(F)F)c(S(N)(=O)=O)cc2S(=O)(=O)N1 (centres undefined)
not listed: [8]
inactive: all other assays above

CCOC(=O)CCCCCCCCC(=O)OCC
not listed: [7]
inactive: all other assays above

O=c1[nH]c(=O)c2ccccc2o1
not listed: [8]
inactive: all other assays above

O=P(O)(O)OCC(O)CO (centres undefined)
not listed: [8] | [10]
inactive: all other assays above

COc1ccc(/C=N/NC(=O)c2ccncc2)cc1OC
active: [1] 2.66 µM
not listed: [10]
inactive: all other assays above

CC(C)C(=O)c1ccccc1
not listed: [8]
inactive: all other assays above

COCC(=O)Nc1c(I)c(C(=O)NCC(O)CO)c(I)c(C(=O)N(C)CC(O)CO)c1I (centres undefined)
not listed: [7]
inactive: all other assays above

Cn1c(=O)c2c(ncn2CC2OCCO2)n(C)c1=O
not listed: [4] | [7]
inactive: all other assays above

CC(C)CCCCCCOC(=O)C1CCCCC1C(=O)OCCCCCCC(C)C (centres undefined)
not listed: [4] | [10]
inactive: all other assays above

CCN(Cc1cccc(S(=O)(=O)O)c1)c1ccccc1
not listed: [4]
inactive: all other assays above

Cc1ncc([N+](=O)[O-])n1CC(O)CCl (centres undefined)
not listed: [4] | [8]
inactive: all other assays above

Cc1cc(O)c2c(c1)C(=O)c1cccc(O)c1C2=O
active: [1] 26.7 µM | [6] 10.6 µM
not listed: [4] | [8]
inactive: all other assays above

CC(=O)OC(C)c1ccccc1 (centres undefined)
not listed: [4] | [10]
inactive: all other assays above

O=C1OC(=O)c2cc(Oc3ccc4c(c3)C(=O)OC4=O)ccc21
not listed: [4]
inactive: all other assays above

CC(CC(=O)O)CC(C)(C)C (centres undefined)
not listed: [4]
inactive: all other assays above

CCCCC(CC)C(=O)OC(C)C (centres undefined)
not listed: [4] | [7]
inactive: all other assays above

CN[C@@H]1[C@@H](O)[C@@H](O[C@@H]2[C@H](O)[C@H](O[C@H]3OC(CN)=CC[C@H]3N)[C@@H](N)C[C@H]2N)OCC1(C)O (some centres undefined)
not listed: [4]
inactive: all other assays above

Nc1ccc(S(=O)(=O)Nc2ccccn2)cc1
not listed: [4] | [10]
inactive: all other assays above

OCCCCCCCl
not listed: [4] | [7]
inactive: all other assays above

CCC(C)(C)C1CCC(=O)CC1
not listed: [4] | [8]
inactive: all other assays above

CN=C(NC#N)NCCSCc1csc(N=C(N)N)n1
not listed: [4]
inactive: all other assays above

CCOC(=O)C(C)(C)C
not listed: [4]
inactive: all other assays above

CC1(N)CCC(C(C)(C)N)CC1 (centres undefined)
not listed: [4]
inactive: all other assays above

CCCCC(C)C(=O)O (centres undefined)
not listed: [4] | [8]
inactive: all other assays above

Cc1cc(C)cc([N+](=O)[O-])c1
not listed: [4] | [10]
inactive: all other assays above

CO[Si](CCCCl)(OC)OC
not listed: [4] | [6]
inactive: all other assays above

O=C(O)/C=C/c1ccccc1
not listed: [4] | [8] | [10]
inactive: all other assays above

CC(C)(c1ccc(Oc2ccc3c(c2)C(=O)OC3=O)cc1)c1ccc(Oc2ccc3c(c2)C(=O)OC3=O)cc1
not listed: [4]
inactive: all other assays above

SCCSCCS
not listed: [4] | [7]
inactive: all other assays above

O=C(O)C(=O)Nc1cccc(-c2nn[nH]n2)c1
not listed: [4]
inactive: all other assays above

O=C1CC[C@H](C(=O)N2CCCCC2)N1
not listed: [4]
inactive: all other assays above

C=C(C)C(=O)OC
not listed: [4]
inactive: all other assays above

CCCCC(=O)N(C)C
not listed: [4] | [7] | [10]
inactive: all other assays above

CC(C)(C)c1ccc(C=O)cc1
not listed: [4] | [8]
inactive: all other assays above

CCCCOC(=O)C(C)OC(=O)CCC (centres undefined)
not listed: [4] | [8] | [10]
inactive: all other assays above

CCS(=O)(=O)CCn1c([N+](=O)[O-])cnc1C
not listed: [4] | [8]
inactive: all other assays above

CCCOC(=O)CCCCC(=O)OCCC
not listed: [4] | [7]
inactive: all other assays above

FC(F)(F)c1ccc(Cl)cc1Cl
not listed: [4]
inactive: all other assays above

C=C(C)[C@@H]1CC[C@@H](C)C[C@@H]1O
not listed: [4]
inactive: all other assays above

CC(=O)/C=C/c1ccco1
not listed: [4]
inactive: all other assays above

CCCCOC(=O)[C@@H](C)Oc1ccc(Oc2ccc(C(F)(F)F)cn2)cc1
not listed: [4] | [6]
inactive: all other assays above
